Out of some 5,500 compounds screened, about 2,000 (36%) were called active. Inconclusive results (about 18%) are left out. Cut-off read from the data, not from the text of the source: active = normalized growth mostly below about 0.91 (no sharp cut-off); inconclusive = no clear call, values can overlap the other calls; inactive = mostly above about 0.92. The list shows a part of the results.
Assay: chemical genetic growth profiling, strain panel (AID 1159580);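 note: tested at 20 µM; growth read once vehicle control cultures reached saturation at 30 °C; 1 = growth at the plate median or of vehicle wells; lower values mean less growth of the strain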
Conditions: growth OD
[1] = S. cerevisiae deletion strains, locus YDR150W, strain NUM1, stronger effect = lower value
[2] = S. cerevisiae deletion strains, locus YMR263W, strain SAP30, stronger effect = lower value
[3] = S. cerevisiae deletion strains, locus YPL055C, strain LGE1, stronger effect = lower value
[4] = S. cerevisiae deletion strains, locus YPL241C, strain CIN2, stronger effect = lower value
[5] = S. cerevisiae deletion strains, locus YDL101C, strain DUN1, stronger effect = lower value
[6] = S. cerevisiae deletion strains, locus YHR030C, strain SLT2, stronger effect = lower value

Measured: normalized growth

OCc1cc(C(O)CNCCCCCCOCCCCc2ccccc2)ccc1O (stereo unspecified)
inactive: S. cerevisiae deletion strains, locus YAL040C, strain CLN3, stronger effect = lower value 1.07 | S. cerevisiae deletion strains, locus YCL061C, strain MRC1 (second series), stronger effect = lower value 1.01 | [1] 1.01 | S. cerevisiae deletion strains, locus YDR363W, strain ESC2, stronger effect = lower value 0.995 | S. cerevisiae deletion strains, locus YER002W, strain NOP16, stronger effect = lower value 1.02 | [2] 1.01 | S. cerevisiae deletion strains, locus YMR307W, strain GAS1, stronger effect = lower value 0.992 | S. cerevisiae deletion strains, locus YNL175C, strain NOP13, stronger effect = lower value 1.01 | S. cerevisiae deletion strains, locus YNL197C, strain WHI3, stronger effect = lower value 1.01 | S. cerevisiae deletion strains, locus YNL224C, strain SQS1, stronger effect = lower value 1.01 | S. cerevisiae deletion strains, locus YOR083W, strain WHI5 (second series), stronger effect = lower value 1.01 | [3] 0.983 | [4] 0.997

N/C(Cn1ccc(C(F)(F)F)n1)=N/OS(=O)(=O)c1cccc(Cl)c1Cl
inactive: S. cerevisiae deletion strains, locus YAR019C, strain CDC15, stronger effect = lower value 0.979 | S. cerevisiae deletion strains, locus YBL105C, strain PKC1, stronger effect = lower value 0.989 | S. cerevisiae deletion strains, locus YBR135W, strain CKS1, stronger effect = lower value 0.977 | S. cerevisiae deletion strains, locus YBR136W, strain MEC1, stronger effect = lower value 0.985 | S. cerevisiae deletion strains, locus YBR160W, strain CDC28, stronger effect = lower value 0.972 | S. cerevisiae deletion strains, locus YDL017W, strain CDC7, stronger effect = lower value 0.994 | S. cerevisiae deletion strains, locus YDL028C, strain MPS1, stronger effect = lower value 0.985 | [5] 0.989 | S. cerevisiae deletion strains, locus YDL108W, strain KIN28, stronger effect = lower value 0.98 | S. cerevisiae deletion strains, locus YDL132W, strain cdc53, stronger effect = lower value 0.983 | S. cerevisiae deletion strains, locus YDL214C, strain PRR2, stronger effect = lower value 1.01 | S. cerevisiae deletion strains, locus YDR052C, strain DBF4, stronger effect = lower value 0.986 | S. cerevisiae deletion strains, locus YDR054C, strain cdc34, stronger effect = lower value 0.975 | S. cerevisiae deletion strains, locus YDR226W, strain ADK1, stronger effect = lower value 0.987 | S. cerevisiae deletion strains, locus YDR477W, strain SNF1, stronger effect = lower value 0.993 | S. cerevisiae deletion strains, locus YER123W, strain YCK3, stronger effect = lower value 0.989 | S. cerevisiae deletion strains, locus YER133W, strain GLC7, stronger effect = lower value 0.995 | S. cerevisiae deletion strains, locus YFL009W, strain cdc4, stronger effect = lower value 0.988 | S. cerevisiae deletion strains, locus YFL029C, strain CAK1, stronger effect = lower value 0.979 | S. cerevisiae deletion strains, locus YFR003C, strain YPI1, stronger effect = lower value 0.985 | S. cerevisiae deletion strains, locus YFR019W, strain FAB1, stronger effect = lower value 1 | S. cerevisiae deletion strains, locus YFR028C, strain CDC14, stronger effect = lower value 0.98 | S. cerevisiae deletion strains, locus YGR040W, strain KSS1, stronger effect = lower value 0.983 | S. cerevisiae deletion strains, locus YGR052W, strain FMP48, stronger effect = lower value 1.09 | S. cerevisiae deletion strains, locus YGR092W, strain DBF2, stronger effect = lower value 0.974 | [6] 1.07 | S. cerevisiae deletion strains, locus YHR079C, strain IRE1, stronger effect = lower value 1.05 | S. cerevisiae deletion strains, locus YHR082C, strain KSP1, stronger effect = lower value 1.11 | S. cerevisiae deletion strains, locus YHR205W, strain SCH9, stronger effect = lower value 1.02 | S. cerevisiae deletion strains, locus YIL147C, strain SLN1, stronger effect = lower value 0.987 | S. cerevisiae deletion strains, locus YJL095W, strain BCK1, stronger effect = lower value 1.08 | S. cerevisiae deletion strains, locus YJL128C, strain PBS2, stronger effect = lower value 0.988 | S. cerevisiae deletion strains, locus YJL157C, strain FAR1, stronger effect = lower value 1 | S. cerevisiae deletion strains, locus YJR016C, strain ILV3, stronger effect = lower value 0.989 | S. cerevisiae deletion strains, locus YJR066W, strain TOR1 (second series), stronger effect = lower value 0.982 | S. cerevisiae deletion strains, locus YJR066W, strain TOR1, stronger effect = lower value 1.12 | S. cerevisiae deletion strains, locus YKL048C, strain ELM1, stronger effect = lower value 0.984 | S. cerevisiae deletion strains, locus YKL067W, strain YNK1, stronger effect = lower value 0.994 | S. cerevisiae deletion strains, locus YKL101W, strain HSL1, stronger effect = lower value 1.01 | S. cerevisiae deletion strains, locus YKL193C, strain SDS22, stronger effect = lower value 0.983 | S. cerevisiae deletion strains, locus YKL203C, strain TOR2, stronger effect = lower value 1.06 | S. cerevisiae deletion strains, locus YLR113W, strain HOG1, stronger effect = lower value 1.04 | S. cerevisiae deletion strains, locus YLR133W, strain CKI1, stronger effect = lower value 1.01 | S. cerevisiae deletion strains, locus YLR403W, strain SFP1, stronger effect = lower value 0.992 | S. cerevisiae deletion strains, locus YML070W, strain DAK1, stronger effect = lower value 1 | S. cerevisiae deletion strains, locus YMR001C, strain CDC5, stronger effect = lower value 0.983 | S. cerevisiae deletion strains, locus YMR205C, strain PFK2 (second series), stronger effect = lower value 1 | S. cerevisiae deletion strains, locus YMR277W, strain FCP1, stronger effect = lower value 0.991 | S. cerevisiae deletion strains, locus YNL006W, strain LST8, stronger effect = lower value 0.99 | S. cerevisiae deletion strains, locus YNL020C, strain ARK1, stronger effect = lower value 1.01 | S. cerevisiae deletion strains, locus YNL161W, strain CBK1, stronger effect = lower value 0.981 | S. cerevisiae deletion strains, locus YNL183C, strain NPR1, stronger effect = lower value 1.06 | S. cerevisiae deletion strains, locus YNL207W, strain RIO2, stronger effect = lower value 0.977 | S. cerevisiae deletion strains, locus YNL222W, strain SSU72, stronger effect = lower value 0.977 | S. cerevisiae deletion strains, locus YNL307C, strain MCK1 (second series), stronger effect = lower value 0.997 | S. cerevisiae deletion strains, locus YOL078W, strain AVO1, stronger effect = lower value 0.986 | S. cerevisiae deletion strains, locus YOL136C, strain PFK27, stronger effect = lower value 1.02 | S. cerevisiae deletion strains, locus YOR061W, strain CKA2, stronger effect = lower value 1.01 | S. cerevisiae deletion strains, locus YOR119C, strain RIO1, stronger effect = lower value 1.04 | S. cerevisiae deletion strains, locus YOR231W, strain MKK1, stronger effect = lower value 1.01 | S. cerevisiae deletion strains, locus YOR329C, strain SCD5, stronger effect = lower value 0.992 | S. cerevisiae deletion strains, locus YPL031C, strain PHO85, stronger effect = lower value 0.998 | S. cerevisiae deletion strains, locus YPL153C, strain RAD53, stronger effect = lower value 0.987 | S. cerevisiae deletion strains, locus YPL204W, strain HRR25, stronger effect = lower value 0.989 | S. cerevisiae deletion strains, locus YPL209C, strain IPL1, stronger effect = lower value 0.978 | S. cerevisiae deletion strains, locus YPL256C, strain CLN2, stronger effect = lower value 1.03 | S. cerevisiae deletion strains, locus YPR025C, strain CCL1, stronger effect = lower value 0.978 | S. cerevisiae deletion strains, locus YPR106W, strain ISR1, stronger effect = lower value 0.992 | S. cerevisiae deletion strains, locus YPR111W, strain DBF20, stronger effect = lower value 0.976 | S. cerevisiae deletion strains, strain NNK1, stronger effect = lower value 0.998 | S. cerevisiae deletion strains, strain TSCII, stronger effect = lower value 0.986

Cc1cc(=O)n2[nH]cnc2n1
inactive: S. cerevisiae deletion strains, locus YAL013W, strain DEP1, stronger effect = lower value 1.05 | S. cerevisiae deletion strains, locus YBR229C, strain ROT2, stronger effect = lower value 1.01 | [5] 1.06 | S. cerevisiae deletion strains, locus YDL134C, strain PPH21, stronger effect = lower value 0.964 | [1] 1.05 | S. cerevisiae deletion strains, locus YEL061C, strain CIN8, stronger effect = lower value 1 | S. cerevisiae deletion strains, locus YGR078C, strain PAC10, stronger effect = lower value 1.05 | [6] 1.14 | S. cerevisiae deletion strains, locus YHR087W, strain rtc3, stronger effect = lower value 0.99 | S. cerevisiae deletion strains, locus YJR043C, strain POL32, stronger effect = lower value 1.08 | S. cerevisiae deletion strains, locus YJR075W, strain HOC1, stronger effect = lower value 1.02 | S. cerevisiae deletion strains, locus YKL190W, strain CNB1, stronger effect = lower value 0.997 | S. cerevisiae deletion strains, locus YLR039C, strain RIC1, stronger effect = lower value 0.977 | S. cerevisiae deletion strains, locus YLR058C, strain SHM2 (second series), stronger effect = lower value 0.996 | S. cerevisiae deletion strains, locus YLR085C, strain ARP6, stronger effect = lower value 1.01 | S. cerevisiae deletion strains, locus YLR262C, strain YPT6, stronger effect = lower value 0.964 | S. cerevisiae deletion strains, locus YML094W, strain GIM5, stronger effect = lower value 0.985 | S. cerevisiae deletion strains, locus YMR219W, strain ESC1, stronger effect = lower value 0.99 | [2] 1.02 | S. cerevisiae deletion strains, locus YNL153C, strain GIM3, stronger effect = lower value 1.03 | S. cerevisiae deletion strains, locus YNL298W, strain CLA4 (second series), stronger effect = lower value 1.01 | S. cerevisiae deletion strains, locus YNL322C, strain KRE1, stronger effect = lower value 1 | S. cerevisiae deletion strains, locus YNR030W, strain Alg12, stronger effect = lower value 1.02 | [3] 0.997 | [4] 1.01 | S. cerevisiae deletion strains, locus YPR135W, strain CTF4, stronger effect = lower value 1.09 | S. cerevisiae strains, strain wild type, stronger effect = lower value 1.01

Source: PubChem BioAssay AID1159580 (chemical genetic matrix, 2015)
